Drawing on PubChem BioAssay AID932 (The Scripps Research Institute Molecular Screening Center, 2007), this text covers activation (% of control) for 101 compounds.

Molecules are shown by their SMILES. The campaign covered roughly 200,000 compounds. About 5,100 (2.5%) were called active. Shown is part of a subset that was picked to be rich in actives. Values without a mark were called inactive.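 How the source made its calls: active means activation above the screen-wide mean activation plus 3 SD (cut at about 130% in these data); inactive means the rest.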

The assay in a line: potentiators of IFN-gamma driven STAT1 reporter – cell-based, HTS, luciferase reporter, primary screen (AID 932).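 Further: raw ratio to IFN-gamma control signal so 100% means no change and 0% no light.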 The conditions noted are these: NIH 3T3 STAT1-luciferase reporter, luminescence, at 5.5 µM, stronger effect = higher value, 100% = IFN-gamma alone, no compound.
Turning to `CCC(=O)Nc1ccc(C(=O)Nc2cc(C)on2)cc1`, the activation (% of control) was 107%. As for `Cc1ccccc1OCCC(=O)OCC(=O)NC(C)c1ccccc1` (stereo unspecified), the activation (% of control) was 99.7%.

Take `O=C(Nc1ccc2nccnc2c1)c1ccco1`: the activation (% of control) is 127%. Consider `CCCc1nc2ccccc2c(C(=O)OCC(=O)c2ccc3c(c2)NC(=O)CO3)c1CC`, for which the activation (% of control) is 100%. With `CCC(C)(NC(=O)c1ccccn1)C(=O)NC1CCCCC1` (stereo unspecified), the activation (% of control) is 95.5%. As to `COCCNC(=O)C(OC(=O)c1cccs1)c1ccc(F)cc1` (stereo unspecified), the activation (% of control) is 93.1%. As to `Cc1cc(NC(=O)CSc2nnc(Nc3ccccc3F)s2)no1`, the activation (% of control) is 102%. With `Cc1ccc(SCCN2C(=O)NC(C)(C)C2=O)cc1`, the activation (% of control) was 103%. With `O=C(Nn1c(SCc2ccc([N+](=O)[O-])cc2)nc2ccccc2c1=O)c1ccc(F)cc1`, the activation (% of control) was 150% (active). For the compound `Cc1nn(C)c(C)c1Sc1ccccc1N`, the activation (% of control) was 99.2%. In the case of `O=C(CSCc1cccs1)N1CCCC1`, the activation (% of control) was 129% (active). Turning to `O=C(CSc1nc2ccccc2[nH]1)c1cccs1`, the activation (% of control) was 136% (active). Regarding `COc1ccc(C(=O)C2CCCN(C(=O)c3cc4nc(C)cc(C)n4n3)C2)cc1F` (stereo unspecified), the activation (% of control) is 95.3%. As to `CCOC(=O)c1ccccc1N1C(=O)C2Sc3[nH]c(=O)sc3C(/C=C/c3ccccc3)C2C1=O` (stereo unspecified), the activation (% of control) was 114%. As to `CC(=O)Nc1ccc(S(=O)(=O)Oc2ccc(/C=N/N=C3/NC(=O)C(CC(=O)O)S3)cc2)cc1` (stereo unspecified), the activation (% of control) was 97.8%. For the compound `Cc1ccc2cc3cc(C(=O)N4CCCCCC4)oc3nc2c1`, the activation (% of control) is 169% (active).

On to `CNC(=O)CSc1nnnn1-c1ccc(C)cc1C`, for which the activation (% of control) was 97.7%. Turning to `O=C(Nc1cccc(Cl)c1)OCc1ccccn1`, the activation (% of control) is 130% (active). Under `CCCC(C)C(=O)NCc1ccncc1` (stereo unspecified) stands 96.3%; under `Cc1ccc(NC(=O)c2c(NC(=O)CCC(=O)O)sc3c2CCCCC3)cc1`, 105%; under `COc1ccc(-c2nc3cnccn3c2NC(C)(C)CC(C)(C)C)cc1O`, 102%. In the case of `CCOc1ccc2nc(/N=C/c3nc(-c4ccccc4)oc3O)sc2c1`, the activation (% of control) is 104%. Then `COc1cc(/C=N\Nc2ccc([N+](=O)[O-])cn2)ccc1OCC(=O)O`, with 98%; and `CCOc1ccc2nc(C(=O)N3CCCC(C)C3)sc2c1` (stereo unspecified), with 153% (active). Turning to `Oc1oc(-c2ccccc2Br)nc1/C=N/c1ccccn1`, the activation (% of control) is 131% (active). Take `CN(C)S(=O)(=O)c1ccc(N2CCCC2=O)c([N+](=O)[O-])c1`: the activation (% of control) is 108%. Take `COCCNc1nc(N)c([N+](=O)[O-])c(NCCO)n1`: the activation (% of control) is 114%. Consider `COc1ccc(-c2csc(Nc3ccc(O)cc3)n2)cc1`, for which the activation (% of control) was 110%.

Turning to `CN(C)N(C)C(=O)C(O)(c1ccccc1)c1ccccc1`, the activation (% of control) is 93.5%.

`CC(C)NC(=O)/C(C#N)=C\c1ccc(N(C)C)c(Br)c1`: the activation (% of control) is 100%. For the compound `CN(CC(=O)NCCc1ccccc1)S(=O)(=O)c1cnc[nH]1`, the activation (% of control) was 95.9%.

Take `CC(=O)Nc1ccc(NC(=S)NC(=O)/C=C/c2ccccc2)cc1`: the activation (% of control) is 87.3%.

With `CCCCOc1ccc(-c2nnc(-c3ccco3)o2)cc1`, the activation (% of control) is 130% (active).

As for `NC(=O)N1CCc2ccccc21`, the activation (% of control) is 98.2%. Then `CCNc1nc(-c2cc3ccccc3o2)cs1`, with 176% (active); and `O=C(Nc1cccc(C(F)(F)F)c1)c1ccc(N2CCNCC2)c([N+](=O)[O-])c1`, with 90.2%; and `C#CCOCCOCCOCCNc1nc(N2CCN(C(=O)[C@H](C(C)C)n3cc(CCO)nn3)CC2)nc(N2CCN(C(=O)[C@H]([C@@H](C)CC)n3cc(CCCN=C(N)N)nn3)CC2)n1`, with 100%. Consider `CC(C)(C)C1CCc2c(sc3nc(SCC(N)=O)nc(N)c23)C1` (stereo unspecified), for which the activation (% of control) was 123%. Regarding `COc1cccc(/C=N/NC(=O)C(=O)N2CCCC2)c1`, the activation (% of control) was 99%. Under `Cc1ccc(SCC(=O)c2sc(-c3ccccc3)nc2C)cc1` stands 102%; under `Cc1cccc(S(=O)(=O)CC(=O)Nc2nc(-c3ccccc3)cs2)c1`, 105%. With `Cc1ccccc1NC(=O)NC1(C(=O)N2CCCC2)CCCCC1`, the activation (% of control) is 99%. Under `CC(C)(C)NC(=O)NC(=O)COC(=O)Cc1c(F)cccc1Cl` stands 113%; under `C=C(C)C(=O)Nc1cccc(C(C)=O)c1`, 102%. Under `Cc1ccoc1C(=O)Nc1cccc(Oc2ccccc2)c1` stands 137% (active). As to `COc1ccc(-c2nn(-c3ccccc3)cc2/C=C\C(=O)Nc2ccc(C(=O)O)cc2)cc1`, the activation (% of control) is 103%.

In the case of `CN(c1ccccc1)S(=O)(=O)c1ccc(Cl)c(C(=O)NCCc2c[nH]c3ccccc23)c1`, the activation (% of control) was 95%. For the compound `O=C(OCC#CCSc1nnc(-c2ccncc2)o1)c1sc2ccccc2c1Cl`, the activation (% of control) was 100%.

`O=C(O)c1ccc(NS(=O)(=O)c2ccc3c(c2)C(=O)c2cc(S(=O)(=O)Nc4ccc(C(=O)O)cc4)ccc2-3)cc1`: the activation (% of control) was 95.5%. As to `CSc1ccc(/C=N\NC(=O)COc2ccc(Cl)cc2Br)cc1`, the activation (% of control) is 103%. Turning to `Cc1cc(C)nc(-n2ncc3c2CC(c2ccc(C(C)C)cc2)CC3=O)n1` (stereo unspecified), the activation (% of control) was 104%. For `COc1cc(/C=C2/C(=O)ON=C2C)ccc1OCc1cccc(F)c1`, the activation (% of control) is 128%. Then `Cc1ccc(NC(=S)N(CCN2CCCCC2)Cc2ccco2)cc1C`, with 98%. For the compound `Cc1nc(Cl)c2oc3ccccc3c2n1`, the activation (% of control) was 103%. As to `O=C(NNC(=S)Nc1ccc(Br)cc1Cl)c1ccco1`, the activation (% of control) is 140% (active). `COc1ccc(CCNC(=O)/C(C#N)=C2\N=C(NC(=O)c3cccs3)c3ccccc32)cc1`: the activation (% of control) is 95.7%.

`Cc1ccc(NC(=S)N(CCN(C)C)Cc2cccs2)cc1C`: the activation (% of control) is 97.2%. Turning to `CC(=O)Nc1ccc(NC(=O)COc2ncnc3ccccc23)cc1`, the activation (% of control) is 93.2%.

As to `Cc1cccc(-n2c(C)cc(/C=N/NC(N)=S)c2C)c1`, the activation (% of control) is 110%. Under `O=C(Nc1ccc(Br)cn1)c1ccc([N+](=O)[O-])o1` stands 108%. Take `CCn1c(CSCc2c(Cl)cccc2Cl)n[nH]c1=S`: the activation (% of control) is 98.8%.

In the case of `CCOC(=O)c1c(CN(C)C)n(-c2ccccc2)c2cc(Br)c(O)cc12`, the activation (% of control) is 101%. Turning to `Cc1ncc(CC(=O)n2cc(C(=O)c3cc(Cl)ccc3O)cn2)s1`, the activation (% of control) was 103%.

As to `C=CCNC(=O)COC(=O)c1ccccc1C(=O)N(C)C1CCCCC1`, the activation (% of control) is 95.6%.

For the compound `COC(=O)c1ccccc1SC1CC(=O)N(c2cccc(C)c2)C1=O` (stereo unspecified), the activation (% of control) was 94.5%. Then `CCN(CC)c1ccc(C(=O)OCC(=O)c2ccco2)cc1`, with 149% (active); and `CCC(=O)Oc1cccc(C(=O)Nc2ccc(-c3nnc(-c4ccco4)o3)cc2)c1`, with 104%; and `C/[N+]([O-])=C\c1ccc([N+](=O)[O-])o1`, with 99.5%. In the case of `Cc1cccc(N2CCN(C(=O)/C=C/c3ccco3)CC2)c1C`, the activation (% of control) is 99.5%.

For `CN=c1scc(-c2cc(OC)ccc2OC)n1/N=C/c1c(C)[nH]c2ccccc12`, the activation (% of control) was 112%. As to `Cc1ccc(NC(=O)Cn2c(=O)n(CCC(=O)NC3CCN(Cc4ccccc4)CC3)c(=O)c3ccccc32)cc1`, the activation (% of control) is 101%. Then `C#CCOCCOCCOCCNc1nc(N2CCN(C(=O)[C@H](Cc3ccc(O)cc3)n3cc(C(N)CC(C)C)nn3)CC2)nc(N2CCN(C(=O)[C@H](CCC(=O)O)n3cc(C(N)[C@H](C)CC)nn3)CC2)n1` (stereo partly specified), with 99.5%; and `CCOc1ccc2nc(SC(CC)C(=O)Nc3cc(C)on3)sc2c1` (stereo unspecified), with 86.5%; and `Cn1cccc1/C=C1\SC(=O)N(CC(=O)Nc2ccc(F)cc2)C1=O`, with 100%. In the case of `Cc1cccc(OC(=O)c2sc3ncn(C)c(=O)c3c2C)c1`, the activation (% of control) is 134% (active). Then `CCOc1ccc2nc(Nc3nc4ccc(NC(C)=O)cc4s3)sc2c1`, with 106%; and `CCOCCCNC(=O)C(NC(=O)Cc1c[nH]c2ccccc12)c1ccc(OC)cc1` (stereo unspecified), with 87.9%; and `Cc1n[nH]c(=S)n1/N=C/c1ccc(Br)o1`, with 104%. For the compound `O=C(C1CCN(C2CCN(Cc3ccc4cc(F)ccc4n3)CC2)CC1)N1CCCC1`, the activation (% of control) is 98.4%.

Take `CN=C(c1ccccc1)c1c(C)cccc1C`: the activation (% of control) is 93.1%.

In the case of `COc1ccc(/C(N)=N/OC(=O)Cc2ccccc2)cc1`, the activation (% of control) was 142% (active).

`CC(C)(C)C(=O)c1cnc(Nc2ccccc2)s1`: the activation (% of control) is 156% (active). For the compound `CCc1nnc(NC(=O)Cc2cccs2)s1`, the activation (% of control) is 98.1%. For the compound `O=C(CSc1nnc(C2CC2)n1Cc1ccccc1)Nc1cccnc1Cl`, the activation (% of control) was 96.9%. As for `O=C(O)c1ccc(NC(=O)c2cccs2)cc1`, the activation (% of control) is 98.1%. Regarding `COc1ccc(C(C)=O)cc1CSc1nc2nc(C)cc(C)n2n1`, the activation (% of control) was 93.7%. In the case of `CC1(C)CC(=O)C/C(=N\NC(=O)c2cccs2)C1`, the activation (% of control) is 101%. For `COc1ccccc1-c1nc(SC)n[nH]1`, the activation (% of control) was 103%.

As to `Cc1cccc(NC(=O)/C=C/c2ccc3c(c2)OCO3)n1`, the activation (% of control) was 135% (active). For `O=C(NC1CCCC1)c1ccc(Br)s1`, the activation (% of control) is 108%. Turning to `COc1ccc(N2CCN(C(=O)COc3ccc4c(C)cc(=O)oc4c3)CC2)cc1`, the activation (% of control) was 93.8%. Under `O=C(NC(CC(=O)N1CCN(c2ccccc2)CC1)c1ccccc1)c1ccccc1Cl` (stereo unspecified) stands 95%; under `CC(C)(C)c1csc(NC2=NS(=O)(=O)c3ccccc32)n1`, 130% (active). For the compound `CCCc1nnc(NC(=O)c2cccs2)s1`, the activation (% of control) is 115%. For the compound `COc1ccc(OC)c2[nH]c(=O)c(CCNC(=O)C(=O)c3c[nH]c4ccccc34)cc12`, the activation (% of control) is 95.3%. Regarding `COc1cc(/C=N/O)ccc1OCc1ccc([N+](=O)[O-])cc1`, the activation (% of control) is 206% (active). As for `Cc1[nH][nH]c(=O)c1C(c1ccc2c(c1)OCO2)c1c(C)[nH][nH]c1=O`, the activation (% of control) was 101%.

For the compound `O=C1c2ccccc2NC(c2ccc(-c3cccc(Cl)c3)o2)N1O` (stereo unspecified), the activation (% of control) was 132% (active). On to `O=C(/C=C/c1cccs1)NCc1cccnc1`, for which the activation (% of control) is 101%. For the compound `O=C(c1ccc(C(F)(F)F)cc1)C1CCCN(C(=O)c2csnn2)C1` (stereo unspecified), the activation (% of control) was 87.3%. For the compound `N/C(=N\OC(=O)c1cc(-c2ccccc2)nc2ccccc12)c1ccncc1`, the activation (% of control) was 99.8%.
